The source made the active and inactive calls. Rule for the calls: active = hit-call score of the fitted dose curve at least 0.9, where 1 is the maximum; inactive = score below 0.9.

A word on the AC50: it is the midpoint of the concentration-response curve, whichever way the signal moves.

Aryl hydrocarbon receptor (Homo sapiens), sequence (P35869 whole entry, looked up): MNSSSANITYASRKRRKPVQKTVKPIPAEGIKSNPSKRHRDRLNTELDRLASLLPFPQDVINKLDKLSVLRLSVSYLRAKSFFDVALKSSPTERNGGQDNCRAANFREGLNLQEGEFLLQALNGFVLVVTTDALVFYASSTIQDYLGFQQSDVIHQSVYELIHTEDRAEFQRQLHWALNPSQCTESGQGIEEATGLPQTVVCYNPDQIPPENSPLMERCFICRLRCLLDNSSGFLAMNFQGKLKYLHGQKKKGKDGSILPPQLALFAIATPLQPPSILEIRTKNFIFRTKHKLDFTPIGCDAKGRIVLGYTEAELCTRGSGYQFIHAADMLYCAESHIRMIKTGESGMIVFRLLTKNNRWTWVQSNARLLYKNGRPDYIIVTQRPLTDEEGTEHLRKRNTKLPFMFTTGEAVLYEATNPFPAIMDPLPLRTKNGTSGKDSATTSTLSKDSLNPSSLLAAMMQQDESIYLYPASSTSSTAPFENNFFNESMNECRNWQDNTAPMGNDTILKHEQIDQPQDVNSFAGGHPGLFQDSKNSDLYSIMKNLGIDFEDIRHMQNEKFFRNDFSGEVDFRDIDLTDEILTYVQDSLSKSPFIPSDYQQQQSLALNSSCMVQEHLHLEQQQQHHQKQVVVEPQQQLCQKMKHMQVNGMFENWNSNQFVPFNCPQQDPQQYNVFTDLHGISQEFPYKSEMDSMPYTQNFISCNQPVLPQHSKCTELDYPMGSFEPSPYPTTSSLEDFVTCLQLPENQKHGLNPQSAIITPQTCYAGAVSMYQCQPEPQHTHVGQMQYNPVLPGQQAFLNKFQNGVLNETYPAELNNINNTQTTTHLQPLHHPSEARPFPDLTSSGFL

Test system in the first test: not listed separately
Nature of the test: ATG_DR4_LXR_CIS: Attagene CIS-FACTORIAL HepG2 Assay for human Liver X Receptor (LXR), DR4 submotif (AID 2282929). To be noted: HepG2 Attagene DR4 cis-reporter, mRNA transcription; actives raise or lower the signal. A digest of the protocol:
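Endogenous factor activity at a DR4 cis-element is read as reporter mRNA in transiently transfected HepG2 cells. Exposure lasts 24 h; transcripts are amplified, fluorescently labelled and sized by capillary electrophoresis, with DMSO as baseline.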
Take `CNC(=S)NC`: the call was inactive.

Turning to `CCCCC(CC)COP(=O)(O)OCC(CC)CCCC` (centres undefined), the AC50 was 42 µM (active).

For `C=C(C)C(=O)OCC(F)(F)C(F)(F)C(F)(F)F`, the compound was called inactive. Turning to `COC(=O)C1CCC(C(=O)OC)CC1` (centres undefined), the compound was classed as inactive. For `C=CC/C=C/C/C=C/C/C=C/C`, the compound was classed as inactive. Take `O=C(O)C(F)(F)C(F)(F)C(F)(F)C(F)(F)C(F)(F)C(F)(F)C(F)(F)C(F)(F)C(F)(F)C(F)(F)C(F)(F)C(F)(F)C(F)(F)F`: the compound was called inactive.

As for `C=CC(=O)OCC(F)(F)C(F)(F)C(F)(F)C(F)(F)C(F)(F)C(F)(F)C(F)(F)F`, the call was inactive. With `N=C(N)C(F)(F)C(F)(F)C(F)(F)C(F)(F)C(F)(F)C(F)(F)C(F)(F)F`, the AC50 is 211 µM (active). For `Nc1ccc(S(=O)(=O)Nc2nccs2)cc1`, the call was inactive. In the case of `O=C(C=Cc1ccccc1)OCC=Cc1ccccc1`, the AC50 was 24.3 µM (active). On to `FC(F)(F)C(F)(F)C(F)(F)C(F)(F)C(F)(F)CCI`, for which the call was inactive. As to `Nc1ccc(Oc2cccc(Oc3ccc(N)cc3)c2)cc1`, the AC50 was 25.4 µM (active). In the case of `FC1CC(F)(F)C(F)(F)C1(F)F` (centres undefined), the call was inactive.

With `CCCCCCCOC(=O)c1ccccc1C(=O)OCCCCCCC`, the outcome was inactive.

The target in the next test is Aryl hydrocarbon receptor (Homo sapiens) (UniProt P35869). Nature of the test: ATG_Ahr_CIS: Attagene CIS-FACTORIAL HepG2 Assay for human Aryl Hydrocarbon Receptor (Ahr) (AID 2282930). Conditions: HepG2 AhR cis-factorial reporter transcription; actives raise or lower the signal. A digest of the protocol:
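Following 24 h of chemical dosing, transfected HepG2 liver cells with cis-driven reporter units were lysed for RNA; reporter mRNA was quantified via RT-PCR and capillary electrophoresis, and responses fitted bidirectionally from DMSO.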
On to `Nc1cc(Cl)c(N)c(Cl)c1`, for which the AC50 was 6.21 µM (active). Regarding `O=C(CC(=O)C(F)(F)C(F)(F)F)C(F)(F)F`, the result was inactive. Consider `FC(F)(F)C(F)(F)CNCC(F)(F)C(F)(F)F`, for which the compound was classed as inactive. Same read-out and setting: under `CCc1c(Br)c(Br)c(Br)c(Br)c1Br` stands “inactive”; under `C=C(C)C(=O)OCCC(F)(F)C(F)(F)C(F)(F)C(F)(F)C(F)(C(F)(F)F)C(F)(F)F`, “inactive”. The same measure, in the same setting: the value for `C=CC(=O)OCC(F)(F)C(F)(F)C(F)(F)C(F)(F)COC(=O)C=C` was “inactive”. On the same count and under the same terms, under `CCc1ccc(C(c2ccc(CC)cc2)C(Cl)Cl)cc1` stands “inactive”; under `CO[Si](OC)(c1ccccc1)c1ccccc1`, “inactive”. Regarding `Cc1cc(C)cc(O)c1`, the outcome was inactive. `CCCCCCOC(=O)c1ccccc1O`: the compound was classed as inactive. Consider `O=C(O)C(F)(F)C(F)(F)C(F)(F)C(F)(F)C(F)(F)C(F)(F)C(F)(F)C(F)(F)C(F)(F)C(F)(F)C(F)(F)C(F)(F)F`, for which the call was inactive.

As to `CCCCCCS`, the compound was classed as inactive. Take `CCCCOc1ccc(N)cc1`: the compound was classed as inactive. In the case of `c1ccc(-c2ccccc2-c2ccccc2)cc1`, the compound was called inactive.

Take `FC(F)(F)C(F)(F)C(F)(F)C(F)(F)C(F)(F)C(F)(F)C(F)(F)C(F)(F)CCS`: the result was inactive. Consider `CCCCNc1ccccc1`, for which the compound was called inactive. As for `OCC(F)(F)C(F)(F)C(F)(F)C(F)(F)C(F)(F)C(F)(F)F`, the outcome was inactive. Consider `O=C(O)C(F)(F)C(F)(F)C(F)(F)C(F)(F)F`, for which the compound was called inactive.

On to `Cc1ccc(S(=O)(=O)OCC(F)(F)C(F)(F)C(F)(F)C(F)(F)C(F)(F)C(F)F)cc1`, for which the result was inactive. `CCCCCCOC(=O)c1ccccc1`: the AC50 is 50.4 µM (active). Same read-out and setting: under `CCN(Cc1cccc(S(=O)(=O)O)c1)c1ccc(C(=C2C=CC(=[N+](CC)Cc3cccc(S(=O)(=O)O)c3)C=C2)c2ccc(O)cc2S(=O)(=O)[O-])cc1` stands 33 µM (active). In the case of `CNC(=S)NC`, the compound was classed as inactive. Regarding `CCCCC(CC)COP(=O)(O)OCC(CC)CCCC` (centres undefined), the compound was classed as inactive. Turning to `C=C(C)C(=O)OCC(F)(F)C(F)(F)C(F)(F)F`, the call was inactive.

With `COC(=O)C1CCC(C(=O)OC)CC1` (centres undefined), the outcome was inactive.

For `C=CC/C=C/C/C=C/C/C=C/C`, the compound was called inactive. In the case of `O=C(O)C(F)(F)C(F)(F)C(F)(F)C(F)(F)C(F)(F)C(F)(F)C(F)(F)C(F)(F)C(F)(F)C(F)(F)C(F)(F)C(F)(F)C(F)(F)F`, the call was inactive.

Consider `C=CC(=O)OCC(F)(F)C(F)(F)C(F)(F)C(F)(F)C(F)(F)C(F)(F)C(F)(F)F`, for which the compound was called inactive.

As to `N=C(N)C(F)(F)C(F)(F)C(F)(F)C(F)(F)C(F)(F)C(F)(F)C(F)(F)F`, the compound was classed as inactive.

Consider `Nc1ccc(S(=O)(=O)Nc2nccs2)cc1`, for which the outcome was inactive. Take `O=C(C=Cc1ccccc1)OCC=Cc1ccccc1`: the compound was called inactive. Regarding `FC(F)(F)C(F)(F)C(F)(F)C(F)(F)C(F)(F)CCI`, the AC50 was 32.1 µM (active). Consider `Nc1ccc(Oc2cccc(Oc3ccc(N)cc3)c2)cc1`, for which the call was inactive.

`FC1CC(F)(F)C(F)(F)C1(F)F` (centres undefined): the result was inactive. In the case of `CCCCCCCOC(=O)c1ccccc1C(=O)OCCCCCCC`, the result was inactive.

These data come from PubChem BioAssay (EPA / NIEHS).
